# According to PubChem BioAssay (EPA / NIEHS):
# Results filed as inconclusive are left out. Where a structure was tested more than once in an assay, its records may differ in their call. The source made the active and inactive calls. Rule for the calls, unless noted: active = hit-call score of the fitted dose curve at least 0.9, where 1 is the maximum; inconclusive = response in the unintended direction; inactive = score below 0.9.
# Columns and labels:
# [1] = target: Hepatocyte nuclear factor 3-beta (Homo sapiens) (UniProt Q9Y261); experiment: ATG_FoxA2_CIS: Attagene CIS-FACTORIAL HepG2 Assay for human Forkhead box A2 (FOXA2) (AID 2282942; active = hit-call score of the fitted dose curve at least 0.9, where 1 is the maximum; inactive = score below 0.9); conditions: HepG2 cis-reporter transcription factor activity, 24 h; actives raise or lower the signal
# How it was run: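 HepG2 transiently transfected with a multiplexed cis-promoter reporter library read endogenous FOXA2 activity. After 24 h compound exposure, reporter mRNA was quantified by RT-PCR, HpaI digestion and capillary electrophoresis. Bidirectional fit against DMSO.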
# [2] = ATG_GRE_CIS: Attagene CIS-FACTORIAL HepG2 Assay for human Glucocorticoid Response Elements (GRE) (AID 2282947; active = hit-call score of the fitted dose curve at least 0.9, where 1 is the maximum; inactive = score below 0.9); conditions: HepG2 GRE cis-reporter, Attagene multiplex mRNA; actives raise or lower the signal
# How it was run: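 HepG2 cells transiently transfected with multiple cis-promoter reporter units measure endogenous TF activity; 24 h compound exposure. Reporter mRNA quantified by RT-PCR, FAM labelling, HpaI digestion and capillary electrophoresis; bidirectional fit vs DMSO baseline.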
# [3] = target: Hypoxia-inducible factor 1-alpha (Homo sapiens) (UniProt Q16665); experiment: ATG_HIF1a_CIS: Attagene CIS-FACTORIAL HepG2 Assay for human Hypoxia Inducible Factor 1 (HIF1A) (AID 2282951; active = hit-call score of the fitted dose curve at least 0.9, where 1 is the maximum; inactive = score below 0.9); conditions: HepG2 Attagene cis-factorial HIF1a reporter transcription; actives raise or lower the signal
# How it was run: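 HepG2 cells transiently transfected with multiple cis-regulated reporter transcription units measure endogenous transcription factor activity. After 24 h exposure, reporter mRNA is quantified by RT-PCR with 6-FAM labelling, HpaI digestion and capillary electrophoresis. Bidirectional fitting against DMSO.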
# [4] = target: Paired box protein Pax-6 (Homo sapiens) (UniProt P26367); experiment: ATG_Pax6_CIS: Attagene CIS-FACTORIAL HepG2 Assay for human Paired Box 6 (PAX6) (AID 2282956; active = hit-call score of the fitted dose curve at least 0.9, where 1 is the maximum; inactive = score below 0.9); conditions: HepG2 CIS-FACTORIAL PAX6 reporter transcription, RNA readout; actives raise or lower the signal
# How it was run: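 After twenty-four hours of chemical exposure, transfected HepG2 cells are harvested for RNA. Cis-promoter reporter transcripts are amplified, fluorescently labelled and sized by capillary electrophoresis, with gain and loss of signal scored against DMSO.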
# [5] = ATG_M_19_TRANS: Attagene TRANS-FACTORIAL HepG2 Assay for M19 Transcription Factor (Internal Marker) (AID 2282974); conditions: HepG2 Attagene TRANS-FACTORIAL M19 internal marker reporter
# How it was run: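 HepG2 transiently transfected with GAL4-UAS multiplex reporter constructs, exposed 24 h; reporter RNA quantified by RT-PCR, 6-FAM labeling, HpaI digestion and capillary electrophoresis; internal background marker fitted upward versus DMSO.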
# [6] = ATG_M_32_TRANS: Attagene TRANS-FACTORIAL HepG2 Assay for M32 Transcription Factor (Internal Marker) (AID 2282984); conditions: HepG2 Attagene TRANS M32 internal marker reporter;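 note: transcript level of a background control reporter unit measured by RT-PCR and capillary electrophoresis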
# How it was run: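 HepG2 cells transiently transfected with multiple GAL4-UAS reporter transcription units, dosed for 24 hours; reporter mRNA quantified by RT-PCR, 6-FAM primer extension, HpaI digestion and capillary electrophoresis. Gain-of-signal fitted versus DMSO baseline; internal background-control marker.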
# [7] = target: Myc proto-oncogene protein (Homo sapiens) (UniProt P01106); experiment: ATG_Myc_CIS: Attagene CIS-FACTORIAL HepG2 Assay for human Myelocytomatosis (Myc) Proto-Oncogene Transcription Factor (AID 2282990; active = hit-call score of the fitted dose curve at least 0.9, where 1 is the maximum; inactive = score below 0.9); conditions: HepG2, Attagene cis-reporter transcription factor activity; actives raise or lower the signal
# How it was run: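 HepG2 cells transiently transfected with multiple cis-promoter-driven reporter transcription units, so endogenous TF activity is read. After 24 h compound exposure, reporter mRNA was quantified by RT-PCR, 6-FAM labelling, HpaI digestion and capillary electrophoresis; bidirectional fit versus DMSO.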
# [8] = ATG_NRF2_ARE_CIS: Attagene CIS-FACTORIAL HepG2 Assay for human Nuclear Factor Erythroid 2 Related Factor 2 (NFR2) response to Antioxidant Response Elements (ARE) (AID 2282992; active = hit-call score of the fitted dose curve at least 0.9, where 1 is the maximum; inactive = score below 0.9;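 for AC50: reporter mRNA level measured by RT-PCR and capillary electrophoresis fluorescence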); conditions: HepG2 Attagene ARE/NRF2 reporter, transcription factor activity; actives raise or lower the signal
# How it was run: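 Cis-factorial assay: transfected HepG2 reporter library, 24 h dosing, mRNA readout via RT-PCR/CE; DMSO-referenced bidirectional analysis.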
# [9] = target: human Peroxisome Proliferator-activated Receptor alpha (PPARa), PPARA (gene 5465) (UniProt Q07869); experiment: ATG_PPARa_TRANS: Attagene TRANS-FACTORIAL HepG2 Assay for human Peroxisome Proliferator-activated Receptor alpha (PPARa) (AID 2283001)
# How it was run: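 HepG2 cells transiently transfected with multiplexed GAL4-UAS reporter units and chimeric NR-Gal4 constructs were dosed for 24 h. Reporter mRNA was measured by RT-PCR with fluorescent labelling and capillary electrophoresis; gain of signal fitted against DMSO.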
# [10] = target: Signal transducer and activator of transcription 3 (Homo sapiens) (UniProt P40763); experiment: ATG_STAT3_CIS: Attagene CIS-FACTORIAL HepG2 Assay for human Signal Transducer and Activator of Transcription 3 (STAT3) (AID 2282963; active = hit-call score of the fitted dose curve at least 0.9, where 1 is the maximum; inactive = score below 0.9); conditions: HepG2, Attagene cis-factorial STAT3 reporter transcription; actives raise or lower the signal
# How it was run: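 HepG2 cells transiently transfected with cis-element-driven multiple reporter transcription units; after 24 h chemical exposure, reporter mRNA measured by RT-PCR, 6-FAM primer-extension labelling, HpaI digestion and capillary electrophoresis. Bidirectional fitting versus DMSO baseline.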
# [11] = TOX21_p53_BLA_p2_viability: Viability Assessment in the Tox21 HCT-116 p53 Agonism Beta-lactamase Assay, Phase 2 (AID 2283591);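 note: compound exposure lasted 16 h at 37 °C; actives lower the ATP signal meaning cytotoxicity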
# How it was run: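 HCT-116 p53-bla cells (4000/well) rested 5 h at 37C, then received compounds in DMSO (217-fold dilution) for 16 h at 37C, 5% CO2. After the CCF4 read, CellTiter-Glo was added; ATP luminescence was read after 30 min at room temperature.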
# [12] = target: Cellular tumor antigen p53 (Homo sapiens) (UniProt P04637); experiment: TOX21_p53_BLA_p2_ratio: Tox21 HCT-116 p53 Agonism Beta-lactamase Assay, Ratio, Phase 2 (AID 2283592)
# How it was run: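 In this cell-based reporter format, HCT116 cells were dosed with chemicals delivered from DMSO by 217-fold dilution and incubated 16 h at 37C. Emission at 460 and 530 nm after 2 h CCF4-AM loading provided the ratio, fitted upward versus DMSO.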
# [13] = target: Cellular tumor antigen p53 (Homo sapiens) (UniProt P04637); experiment: TOX21_p53_BLA_p3_ratio: Tox21 HCT-116 p53 Agonism Beta-lactamase Assay, Ratio, Phase 3 (AID 2283596)
# How it was run: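 HCT116 p53-bla cells (4000/well) given compound in DMSO (217-fold dilution) after 5 h, incubated 16 h at 37C. CCF4-AM substrate 2 h at room temperature; 460/530 nm emission ratio, gain fitted against DMSO.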
# [14] = target: Cellular tumor antigen p53 (Homo sapiens) (UniProt P04637); experiment: TOX21_p53_BLA_p5_ratio: Tox21 HCT-116 p53 Agonism Beta-lactamase Assay, Ratio, Phase 5 (AID 2283599)
# How it was run: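 HCT-116 cells carrying a p53-inducible beta-lactamase reporter were seeded at 4000 cells/well and dosed after 5 h with compound in DMSO (217-fold dilution). After 16 h at 37C, CCF4-AM substrate was added for 2 h, and the 460/530 nm emission ratio was scored as gain-of-signal versus DMSO.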
# [15] = TOX21_p53_BLA_p5_viability: Viability Assessment in the Tox21 HCT-116 p53 Agonism Beta-lactamase Assay, Phase 5 (AID 2283600)
# How it was run: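 Compounds, pinned from DMSO at 217-fold dilution, were left on the cells for 16 h. The viability endpoint was ATP content measured by CellTiter-Glo luminescence, where falling signal reflects cytotoxicity.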
# [16] = target: Heat shock factor protein 1 (Homo sapiens) (UniProt Q00613); experiment: ATG_HSE_CIS: Attagene CIS-FACTORIAL HepG2 Assay for human Heat Shock Transcription Factor 1 (HSE) (AID 2282953; active = hit-call score of the fitted dose curve at least 0.9, where 1 is the maximum; inactive = score below 0.9); conditions: HepG2 HSE cis-reporter, Attagene RNA transcription; actives raise or lower the signal
# How it was run: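 HepG2, transient MRTU transfection, cis-promoter reporters (endogenous TF activity). 24 h compound. RNA → oligo(dT) RT → PCR → 6-FAM primer extension → HpaI cut → CE. Bidirectional fit vs DMSO.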
# [17] = ATG_RORE_CIS: Attagene CIS-FACTORIAL HepG2 Assay for human RAR-related Orphan Receptor Element (RORE) (AID 2282959; active = hit-call score of the fitted dose curve at least 0.9, where 1 is the maximum; inactive = score below 0.9); conditions: HepG2 Attagene cis-factorial RORE reporter, mRNA; actives raise or lower the signal
# How it was run: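 HepG2 cells carrying transiently transfected cis-regulated reporter units; RORE-driven reporter mRNA quantified 24 h post-dosing by RT-PCR, 6-FAM primer extension, HpaI digestion and capillary electrophoresis. Bidirectional fit versus DMSO.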
# [18] = target: Hepatocyte nuclear factor 4-alpha (Homo sapiens) (UniProt P41235); experiment: ATG_HNF4a_TRANS: Attagene TRANS-FACTORIAL HepG2 Assay for human Hepatocyte Nuclear Factor 4 alpha (HNF4a) (AID 2282982); conditions: HepG2 HNF4a transactivation reporter, mRNA readout
# How it was run: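 HepG2 cells transiently transfected with multiplexed GAL4-UAS reporter units responsive to chimeric NR-GAL4 proteins; compound exposure 24 h. Reporter mRNA quantified by RT-PCR, 6-FAM labelling, HpaI digestion and capillary electrophoresis; gain of signal versus DMSO baseline.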
# [19] = target: Cellular tumor antigen p53 (Homo sapiens) (UniProt P04637); experiment: ATG_p53_CIS: Attagene CIS-FACTORIAL HepG2 Assay for human p53 Transcription Factor (AID 2282994; active = hit-call score of the fitted dose curve at least 0.9, where 1 is the maximum; inactive = score below 0.9); conditions: HepG2 p53 cis-element reporter, Attagene mRNA; actives raise or lower the signal
# How it was run: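 Using HepG2 hepatoma cells carrying cis-acting multiplexed reporters, mRNA induction is detected after a 24 h exposure. Gain- and loss-of-signal responses are fitted relative to DMSO-treated cells.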
# [20] = target: Cellular tumor antigen p53 (Homo sapiens) (UniProt P04637); experiment: TOX21_p53_BLA_p4_ratio: Tox21 HCT-116 p53 Agonism Beta-lactamase Assay, Ratio, Phase 4 (AID 2283601)
# How it was run: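 HCT116 cells carrying an inducible beta-lactamase reporter were plated at 4000 cells/well, rested 5 h, then exposed to compounds in DMSO (217-fold dilution) for 16 h at 37C. CCF4-AM substrate was loaded 2 h at room temperature; 460/530 nm emission ratio scored gain-of-signal versus DMSO.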
# Sequence of Hepatocyte nuclear factor 4-alpha (Homo sapiens) (P41235 whole entry, looked up, the tested form may be a part): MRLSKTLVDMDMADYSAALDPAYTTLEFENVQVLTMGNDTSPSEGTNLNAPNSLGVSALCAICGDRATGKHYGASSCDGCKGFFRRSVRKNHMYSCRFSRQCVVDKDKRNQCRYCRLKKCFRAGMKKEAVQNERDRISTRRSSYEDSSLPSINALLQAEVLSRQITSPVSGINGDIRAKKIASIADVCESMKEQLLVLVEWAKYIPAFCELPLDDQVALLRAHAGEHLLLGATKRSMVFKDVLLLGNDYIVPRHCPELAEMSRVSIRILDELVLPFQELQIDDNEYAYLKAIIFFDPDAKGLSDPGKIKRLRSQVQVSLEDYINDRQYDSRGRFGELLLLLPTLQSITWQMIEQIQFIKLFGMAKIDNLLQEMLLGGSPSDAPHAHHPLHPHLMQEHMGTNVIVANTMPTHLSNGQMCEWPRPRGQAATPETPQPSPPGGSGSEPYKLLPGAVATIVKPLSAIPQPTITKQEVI
# Sequence of Signal transducer and activator of transcription 3 (Homo sapiens) (P40763 whole entry, looked up): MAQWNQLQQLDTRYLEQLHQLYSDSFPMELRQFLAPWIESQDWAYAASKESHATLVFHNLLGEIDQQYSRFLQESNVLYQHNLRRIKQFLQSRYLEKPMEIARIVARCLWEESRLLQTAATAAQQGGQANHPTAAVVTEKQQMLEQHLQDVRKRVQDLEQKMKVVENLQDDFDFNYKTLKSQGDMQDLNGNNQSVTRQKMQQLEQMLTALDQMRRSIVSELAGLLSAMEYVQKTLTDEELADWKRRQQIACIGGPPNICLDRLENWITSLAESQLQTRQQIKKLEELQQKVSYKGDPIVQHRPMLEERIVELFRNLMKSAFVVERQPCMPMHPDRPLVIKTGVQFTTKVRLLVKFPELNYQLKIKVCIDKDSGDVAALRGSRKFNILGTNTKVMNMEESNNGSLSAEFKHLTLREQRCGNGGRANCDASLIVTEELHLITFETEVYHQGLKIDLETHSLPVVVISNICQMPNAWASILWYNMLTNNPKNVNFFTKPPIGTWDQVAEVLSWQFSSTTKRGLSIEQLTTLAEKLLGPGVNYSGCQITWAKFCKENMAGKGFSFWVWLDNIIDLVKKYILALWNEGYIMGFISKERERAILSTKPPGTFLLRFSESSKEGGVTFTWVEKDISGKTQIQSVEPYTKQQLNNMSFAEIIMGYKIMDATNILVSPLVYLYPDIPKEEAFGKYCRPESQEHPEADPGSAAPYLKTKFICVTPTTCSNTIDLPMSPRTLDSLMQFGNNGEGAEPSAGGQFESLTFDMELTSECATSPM
# Sequence of Heat shock factor protein 1 (Homo sapiens) (Q00613 whole entry, looked up): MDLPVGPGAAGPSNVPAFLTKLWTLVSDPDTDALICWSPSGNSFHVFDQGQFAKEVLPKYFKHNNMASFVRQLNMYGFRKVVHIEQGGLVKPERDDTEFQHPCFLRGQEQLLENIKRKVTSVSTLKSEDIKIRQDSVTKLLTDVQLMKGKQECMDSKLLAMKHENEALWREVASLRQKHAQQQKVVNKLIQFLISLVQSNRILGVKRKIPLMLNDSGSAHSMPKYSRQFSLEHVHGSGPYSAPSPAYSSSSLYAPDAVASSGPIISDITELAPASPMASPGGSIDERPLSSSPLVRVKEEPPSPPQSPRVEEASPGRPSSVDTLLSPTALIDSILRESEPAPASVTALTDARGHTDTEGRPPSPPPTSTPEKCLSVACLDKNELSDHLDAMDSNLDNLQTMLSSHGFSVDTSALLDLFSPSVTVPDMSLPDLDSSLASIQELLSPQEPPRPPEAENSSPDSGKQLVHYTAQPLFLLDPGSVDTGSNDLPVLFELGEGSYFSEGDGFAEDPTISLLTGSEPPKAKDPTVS
# Sequence of Myc proto-oncogene protein (Homo sapiens) (P01106 whole entry, looked up): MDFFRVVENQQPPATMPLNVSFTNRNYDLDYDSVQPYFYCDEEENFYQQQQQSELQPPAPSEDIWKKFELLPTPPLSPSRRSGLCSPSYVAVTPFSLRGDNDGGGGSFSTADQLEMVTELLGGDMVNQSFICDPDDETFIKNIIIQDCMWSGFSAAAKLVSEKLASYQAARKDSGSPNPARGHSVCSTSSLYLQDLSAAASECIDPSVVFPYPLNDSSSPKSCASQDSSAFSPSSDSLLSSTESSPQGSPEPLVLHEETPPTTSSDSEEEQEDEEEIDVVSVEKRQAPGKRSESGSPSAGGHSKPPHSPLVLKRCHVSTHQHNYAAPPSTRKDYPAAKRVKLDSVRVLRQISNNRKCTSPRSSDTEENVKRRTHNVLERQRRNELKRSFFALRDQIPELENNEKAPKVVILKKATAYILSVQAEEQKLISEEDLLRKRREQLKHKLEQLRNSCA
# Sequence of Hypoxia-inducible factor 1-alpha (Homo sapiens) (Q16665 whole entry, looked up): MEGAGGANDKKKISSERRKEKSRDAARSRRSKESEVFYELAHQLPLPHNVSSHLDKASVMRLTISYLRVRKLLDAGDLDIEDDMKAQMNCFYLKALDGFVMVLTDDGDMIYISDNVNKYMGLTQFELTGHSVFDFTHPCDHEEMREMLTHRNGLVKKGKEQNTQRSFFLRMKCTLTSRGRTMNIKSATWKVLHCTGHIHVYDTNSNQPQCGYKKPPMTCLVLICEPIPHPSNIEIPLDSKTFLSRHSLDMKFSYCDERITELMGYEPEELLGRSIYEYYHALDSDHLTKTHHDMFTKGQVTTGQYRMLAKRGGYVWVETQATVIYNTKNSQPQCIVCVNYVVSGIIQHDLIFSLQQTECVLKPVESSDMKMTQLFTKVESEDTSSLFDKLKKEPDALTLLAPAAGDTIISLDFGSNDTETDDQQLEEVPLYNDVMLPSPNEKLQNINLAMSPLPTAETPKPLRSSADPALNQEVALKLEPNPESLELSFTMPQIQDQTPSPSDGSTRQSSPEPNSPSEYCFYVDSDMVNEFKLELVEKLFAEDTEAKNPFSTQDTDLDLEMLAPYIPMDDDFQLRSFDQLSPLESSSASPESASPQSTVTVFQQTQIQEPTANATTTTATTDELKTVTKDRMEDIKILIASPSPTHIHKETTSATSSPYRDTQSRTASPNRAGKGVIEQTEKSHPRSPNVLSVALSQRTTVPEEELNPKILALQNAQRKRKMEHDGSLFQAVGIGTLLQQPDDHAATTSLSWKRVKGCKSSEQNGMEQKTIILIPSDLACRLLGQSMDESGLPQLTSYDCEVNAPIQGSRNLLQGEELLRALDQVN
# Sequence of Hepatocyte nuclear factor 3-beta (Homo sapiens) (Q9Y261 whole entry, looked up): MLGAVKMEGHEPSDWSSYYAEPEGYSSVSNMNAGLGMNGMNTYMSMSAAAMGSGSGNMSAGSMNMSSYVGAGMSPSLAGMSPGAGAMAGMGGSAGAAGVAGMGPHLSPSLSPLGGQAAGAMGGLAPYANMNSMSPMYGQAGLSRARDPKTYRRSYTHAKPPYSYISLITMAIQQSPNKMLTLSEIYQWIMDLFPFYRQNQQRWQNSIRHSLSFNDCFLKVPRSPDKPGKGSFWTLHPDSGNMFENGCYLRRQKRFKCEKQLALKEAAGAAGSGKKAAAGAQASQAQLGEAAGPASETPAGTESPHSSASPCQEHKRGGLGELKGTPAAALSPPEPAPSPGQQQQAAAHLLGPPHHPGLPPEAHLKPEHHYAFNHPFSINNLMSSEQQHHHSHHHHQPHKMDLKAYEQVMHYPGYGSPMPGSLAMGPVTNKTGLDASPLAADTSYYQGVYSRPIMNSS
# Sequence of human Peroxisome Proliferator-activated Receptor alpha (PPARa), PPARA (gene 5465) (Q07869 whole entry, looked up, the tested form may be a part): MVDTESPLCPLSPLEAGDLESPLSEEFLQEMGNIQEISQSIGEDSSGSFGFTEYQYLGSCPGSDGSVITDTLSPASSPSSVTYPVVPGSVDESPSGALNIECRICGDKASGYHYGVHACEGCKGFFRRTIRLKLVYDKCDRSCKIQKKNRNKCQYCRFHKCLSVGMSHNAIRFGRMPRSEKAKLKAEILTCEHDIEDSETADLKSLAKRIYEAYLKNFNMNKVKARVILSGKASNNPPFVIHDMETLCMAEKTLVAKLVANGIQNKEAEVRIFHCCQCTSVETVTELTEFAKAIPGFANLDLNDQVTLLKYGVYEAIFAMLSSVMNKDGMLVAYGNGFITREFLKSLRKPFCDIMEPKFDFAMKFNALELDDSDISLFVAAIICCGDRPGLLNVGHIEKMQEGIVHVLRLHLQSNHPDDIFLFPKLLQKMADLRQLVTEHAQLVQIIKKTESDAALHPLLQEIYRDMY
# Sequence of Cellular tumor antigen p53 (Homo sapiens) (P04637 whole entry, looked up): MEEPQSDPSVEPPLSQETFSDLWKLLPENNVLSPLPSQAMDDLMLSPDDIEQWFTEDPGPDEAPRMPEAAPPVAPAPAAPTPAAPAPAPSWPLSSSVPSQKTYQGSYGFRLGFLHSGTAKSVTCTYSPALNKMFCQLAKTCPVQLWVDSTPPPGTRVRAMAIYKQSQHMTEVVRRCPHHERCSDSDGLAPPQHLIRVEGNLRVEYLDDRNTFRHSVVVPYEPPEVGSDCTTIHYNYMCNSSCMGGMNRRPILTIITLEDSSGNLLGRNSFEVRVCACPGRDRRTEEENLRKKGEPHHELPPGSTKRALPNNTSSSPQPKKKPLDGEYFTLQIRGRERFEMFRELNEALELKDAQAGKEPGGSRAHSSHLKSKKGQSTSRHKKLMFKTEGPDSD
# Sequence of Paired box protein Pax-6 (Homo sapiens) (P26367 whole entry, looked up): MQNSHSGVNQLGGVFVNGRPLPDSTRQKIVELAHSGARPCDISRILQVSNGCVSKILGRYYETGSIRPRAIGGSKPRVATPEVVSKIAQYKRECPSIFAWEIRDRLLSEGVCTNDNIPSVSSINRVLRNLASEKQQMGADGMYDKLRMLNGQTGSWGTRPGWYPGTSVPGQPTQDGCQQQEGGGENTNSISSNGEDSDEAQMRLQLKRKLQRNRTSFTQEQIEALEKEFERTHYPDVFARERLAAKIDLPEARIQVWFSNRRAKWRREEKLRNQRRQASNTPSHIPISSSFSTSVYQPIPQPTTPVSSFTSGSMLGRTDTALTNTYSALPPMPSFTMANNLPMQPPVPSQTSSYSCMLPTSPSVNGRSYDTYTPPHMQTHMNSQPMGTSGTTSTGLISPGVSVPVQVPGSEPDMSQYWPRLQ
structure (smiles),measurement,setting,value
COC(=O)c1ccccc1S(=O)(=O)NC(=O)Nc1nc(C)cc(C)n1,outcome,[1],inactive
same,outcome,[2],inactive
same,outcome,[3],inactive
same,outcome,[4],inactive
same,outcome,[5],inactive
same,outcome,[6],inactive
same,outcome,[7],inactive
same,outcome,[8],inactive
same,outcome,[9],inactive
COc1cc(OC)nc(Oc2cccc(Oc3nc(OC)cc(OC)n3)c2C(=O)O)n1,outcome,[1],inactive
same,outcome,[3],inactive
same,outcome,[4],inactive
same,outcome,[10],inactive
same,outcome,[5],inactive
same,outcome,[6],inactive
same,outcome,[8],inactive
same,outcome,[9],inactive
same,outcome,[11],inactive
same,outcome,[12],inactive
same,outcome,[13],inactive
same,outcome,[14],inactive
same,outcome,[15],inactive
[Cl][Sb]([Cl])[Cl],outcome,[1],inactive
same,outcome,[2],inactive
same,AC50,[16],169 µM (active)
same,AC50,[4],133 µM (active)
same,outcome,[17],inactive
same,outcome,[18],inactive
same,AC50,[7],175 µM (active)
same,AC50,[19],180 µM (active)
same,outcome,[11],inactive
same,outcome,[12],inactive
same,outcome,[13],inactive
same,outcome,[14],inactive
same,outcome,[15],inactive
same,outcome,[20],inactive
CCCOC(=O)c1ccccc1C(=O)OCCC,outcome,[1],inactive
same,outcome,[16],inactive
same,outcome,[4],inactive
same,outcome,[17],inactive
same,outcome,[10],inactive
same,outcome,[5],inactive
same,outcome,[18],inactive
same,outcome,[6],inactive
same,outcome,[7],inactive
same,outcome,[19],inactive
same,outcome,[9],inactive
same,outcome,[11],inactive
same,outcome,[12],inactive
same,outcome,[13],inactive
same,outcome,[14],inactive
same,outcome,[15],inactive
same,outcome,[20],inactive
O=C=Nc1ccccc1,outcome,[1],inactive
same,outcome,[3],inactive
same,outcome,[16],inactive
same,outcome,[4],inactive
same,outcome,[10],inactive
same,outcome,[5],inactive
same,outcome,[18],inactive
same,outcome,[7],inactive
same,outcome,[8],inactive
Oc1ccc(Cl)cc1,outcome,[1],inactive
same,outcome,[3],inactive
same,outcome,[16],inactive
same,outcome,[17],inactive
same,outcome,[18],inactive
same,outcome,[6],inactive
same,outcome,[7],inactive
same,outcome,[8],inactive
same,outcome,[19],inactive
same,outcome,[11],inactive
same,outcome,[12],inactive
same,outcome,[13],inactive
same,outcome,[14],inactive
same,outcome,[15],inactive
same,outcome,[20],inactive
CCN(CC)C(=S)S,outcome,[2],inactive
same,outcome,[3],inactive
same,outcome,[16],inactive
same,outcome,[4],inactive
same,outcome,[10],inactive
same,outcome,[6],inactive
same,outcome,[7],inactive
same,AC50,[8],27.8 µM (active)
O=C1Nc2ccc(Cl)cc2C(c2ccccc2)=NC1O (centres undefined),outcome,[1],inactive
same,outcome,[3],inactive
same,outcome,[16],inactive
same,outcome,[17],inactive
same,outcome,[10],inactive
same,outcome,[7],inactive
same,outcome,[19],inactive
same,outcome,[9],inactive
same,outcome,[11],inactive
same,outcome,[12],inactive
same,outcome,[13],inactive
same,AC50,[14],77.3 µM (active)
same,outcome,[14],inactive
same,outcome,[15],inactive
COc1cc(OC)c(OC)cc1C=O,outcome,[2],inactive
same,outcome,[4],inactive
same,outcome,[17],inactive
same,outcome,[10],inactive
same,outcome,[5],inactive
same,outcome,[18],inactive
same,outcome,[6],inactive
same,outcome,[7],inactive
same,outcome,[8],inactive
same,outcome,[11],inactive
same,outcome,[12],inactive
same,outcome,[13],inactive
same,outcome,[14],inactive
same,outcome,[15],inactive
same,outcome,[20],inactive
